Laboratory results from PubChem BioAssay AID651946 (Broad Institute, 2012).
Measured potencies and affinities stand elsewhere. Active and inactive are the calls of the source.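 The calls were made as follows: active = toxic compound whose fitted half-effect dose of signal loss is at most twice its top tested dose; inconclusive = flat fit losing 30 to 70% signal, or poor fit; inactive = the rest.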

Assay: cytotoxicity in HeLa cells, dose response, cytotoxicity control, cell-based, plate reader, dry powder (AID 651946)
Details: HeLa viability, ATP luminescence (CellTiter-Glo), 48 h; series mostly up to 26 µM

SMILES | outcome
Clc1cccc(CSc2nnc(-c3ccccc3)o2)c1 | inactive
FC(F)(F)Oc1ccc(CSc2nnc(-c3ccccc3)o2)cc1 | inactive
[O-][n+]1ccccc1CSc1nnc(-c2ccccc2)o1 | inactive
Fc1ccc(CSc2nnc(-c3ccc(Cl)cc3)o2)cc1 | inactive
Fc1ccc(Cn2cc(CSc3nnc(C4CCC4)o3)nn2)cc1 | inactive
COc1ccc(CSc2nnc(-c3ccc(Cl)cc3)o2)nc1 | inactive
c1ccc(CSc2nnc(-c3ccco3)o2)cc1 | inactive
Fc1ccc(CSc2nnc(-c3ccncc3)o2)cc1 | inactive
c1ccc(CCc2nnc(SCc3ccccc3)o2)cc1 | inactive
O=C(Cc1ccccc1)c1nnc(-c2ccccc2)o1 | inactive
FC1(F)CCN(CCSc2nnc(-c3ccccc3)o2)CC1 | inactive
c1ccc(CSc2nnc(-c3cc4ccccc4o3)o2)cc1 | inactive
Cc1ccccc1-c1nnc(SCc2ccccc2)o1 | inactive
c1ccc(-n2cc(CSc3nnc(C4CCC4)o3)nn2)cc1 | inactive
Cc1ccc(-c2nnc(SCc3ccccc3)o2)cc1 | inactive
c1ccc(CSc2nnc(-c3ccccc3)s2)cc1 | inactive
CS(=O)(=O)c1ccc(-c2nnc(SCc3ccccc3)o2)cc1 | inactive
c1ccc(-c2nnc(SCc3cccnc3)o2)cc1 | inactive
c1ccc(-c2nnc(SCCN3CCOCC3)o2)cc1 | inactive

SMILES | outcome
FC(F)(F)c1cccc(CSc2nnc(-c3ccccc3)o2)c1 | inactive
Clc1ccc(CSc2nnc(-c3ccccc3)o2)cc1 | inactive
Clc1ccccc1CSc1nnc(-c2ccccc2)o1 | inactive
Fc1ccc(-c2nnc(SCc3ccccn3)o2)cc1 | inactive
O=S(Cc1cn(Cc2ccc(F)cc2)nn1)c1nnc(-c2ccc(Cl)cc2)o1 (configuration not stated) | inactive
FC1(F)CN(CCSc2nnc(-c3ccccc3)o2)C1 | inactive
Cc1nnc(SCc2ccccc2)o1 | inactive
Clc1ccc(-c2nnc(SCc3cn(Cc4ccccc4)nn3)o2)cc1 | inactive
N#Cc1cccc(-c2nnc(SCc3ccccc3)o2)c1 | inactive
c1ccc(-c2nnc(SC3CCCCC3)o2)cc1 | inactive
COc1ccccc1-c1nnc(SCc2ccccn2)o1 | inactive
CS(=O)(=O)c1cccc(CSc2nnc(-c3ccccc3)o2)c1 | inactive
COc1ccc(-c2nnc(SCc3ccccn3)o2)cc1 | inactive
Fc1cccc(-c2nnc(SCc3ccccn3)o2)c1 | inactive
c1ccc(-c2nnc(SCc3ccncc3)o2)cc1 | inactive
CN(C)CCSc1nnc(-c2ccccc2)o1 | inactive
c1ccc(CSc2nnc(-c3ccncc3)o2)nc1 | inactive
CC1(O)CN(CCSc2nnc(-c3ccccc3)o2)C1 | inactive
